In the supplement of paper PMC11732987, “Enantioselective OTUD7B fragment discovery through chemoproteomics screening and high-throughput optimisation” (Communications Chemistry, 2025):

What was measured:
Assay in all cases: log2 ratio of Biotin-Ahx-Ub-VS probe labelling (fragment/DMSO); higher = less target engagement (more negative = stronger competition), active = hit call of the paper (q ≤ 0.05, log2 ratio ≤ -1)
Details in all cases: compound concentration: 200 uM; treatment time: 3 h
OTUD6B = target: T1, OTUD6B (UniProt Q8N6M0)
T1 sequence (whole entry): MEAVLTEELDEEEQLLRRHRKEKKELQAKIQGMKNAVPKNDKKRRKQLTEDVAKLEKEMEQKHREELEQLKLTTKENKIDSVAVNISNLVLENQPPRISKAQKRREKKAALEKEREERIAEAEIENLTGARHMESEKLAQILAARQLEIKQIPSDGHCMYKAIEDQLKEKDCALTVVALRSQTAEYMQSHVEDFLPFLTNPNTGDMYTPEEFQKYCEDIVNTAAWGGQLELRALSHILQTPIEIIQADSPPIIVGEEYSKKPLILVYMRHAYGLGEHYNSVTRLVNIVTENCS
How it was run: (§1)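 HEK293T lysate (495 µg per sample, in Tris/CHAPS/IGEPAL buffer with protease inhibitors) was exposed in triplicate for 3 h to fragment at 200 µM or to vehicle, then to Biotin-Ahx-Ub-VS at 0.5 µM final for 1 h. Labelled DUBs were enriched on NeutrAvidin, digested with LysC and trypsin, and analysed by diaPASEF LC-MS/MS. Spectronaut label-free quantities were normalised to the global median, and values are average log2 ratios of fragment over vehicle from an unpaired t-test. Only proteins with ≥2 unique peptides were used.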

OTUD7B = target: T2, OTUD7B (UniProt Q6GQQ9)
T2 sequence (whole entry): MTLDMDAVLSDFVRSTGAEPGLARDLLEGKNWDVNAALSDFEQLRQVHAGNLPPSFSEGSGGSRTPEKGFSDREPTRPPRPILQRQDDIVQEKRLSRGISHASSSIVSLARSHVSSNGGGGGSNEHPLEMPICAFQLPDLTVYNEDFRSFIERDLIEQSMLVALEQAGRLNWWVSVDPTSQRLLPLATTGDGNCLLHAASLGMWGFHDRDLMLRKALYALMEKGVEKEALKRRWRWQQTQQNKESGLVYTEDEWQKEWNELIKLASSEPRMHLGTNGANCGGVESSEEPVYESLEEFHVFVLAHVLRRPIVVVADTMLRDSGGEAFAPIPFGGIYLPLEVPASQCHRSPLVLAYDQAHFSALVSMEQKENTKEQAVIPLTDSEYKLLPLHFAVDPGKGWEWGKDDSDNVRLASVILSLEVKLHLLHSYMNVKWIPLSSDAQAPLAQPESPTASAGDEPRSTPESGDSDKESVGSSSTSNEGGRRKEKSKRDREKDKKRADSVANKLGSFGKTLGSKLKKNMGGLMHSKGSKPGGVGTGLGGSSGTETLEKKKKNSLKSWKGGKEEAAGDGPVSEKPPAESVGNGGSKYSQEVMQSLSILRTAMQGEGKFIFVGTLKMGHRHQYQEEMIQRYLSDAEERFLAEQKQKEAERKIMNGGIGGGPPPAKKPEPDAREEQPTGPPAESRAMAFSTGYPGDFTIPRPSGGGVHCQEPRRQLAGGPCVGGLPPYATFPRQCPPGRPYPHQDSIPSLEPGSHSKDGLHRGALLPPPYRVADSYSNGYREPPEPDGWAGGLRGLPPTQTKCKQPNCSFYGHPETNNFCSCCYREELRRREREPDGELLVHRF
How it was run: as §1

PRPF8 = PRPF8 (UniProt Q6P2Q9)
How it was run: as §1

PSMD7 = target: T3, PSMD7 (UniProt P51665)
T3 sequence (whole entry): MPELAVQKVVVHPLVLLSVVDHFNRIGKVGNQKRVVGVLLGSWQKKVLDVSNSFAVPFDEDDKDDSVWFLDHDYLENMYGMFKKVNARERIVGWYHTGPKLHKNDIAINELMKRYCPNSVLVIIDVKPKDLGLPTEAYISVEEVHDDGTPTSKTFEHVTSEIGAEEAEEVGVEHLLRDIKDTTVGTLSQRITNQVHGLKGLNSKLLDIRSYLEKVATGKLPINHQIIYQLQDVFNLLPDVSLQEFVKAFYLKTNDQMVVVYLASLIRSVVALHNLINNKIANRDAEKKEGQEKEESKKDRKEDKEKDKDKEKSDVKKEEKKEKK
How it was run: as §1

UCHL1 = UCHL1 (UniProt P09936)
Sequence of UCHL1 (P09936 whole entry, looked up): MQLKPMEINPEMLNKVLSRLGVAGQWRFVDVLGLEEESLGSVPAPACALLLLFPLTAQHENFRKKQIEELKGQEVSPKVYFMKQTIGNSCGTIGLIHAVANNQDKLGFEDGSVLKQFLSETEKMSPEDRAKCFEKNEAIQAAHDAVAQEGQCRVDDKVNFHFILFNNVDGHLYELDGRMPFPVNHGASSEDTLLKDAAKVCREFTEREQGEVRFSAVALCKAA
How it was run: as §1

UCHL3 = target: T4, UCHL3 (UniProt P15374)
T4 sequence (whole entry): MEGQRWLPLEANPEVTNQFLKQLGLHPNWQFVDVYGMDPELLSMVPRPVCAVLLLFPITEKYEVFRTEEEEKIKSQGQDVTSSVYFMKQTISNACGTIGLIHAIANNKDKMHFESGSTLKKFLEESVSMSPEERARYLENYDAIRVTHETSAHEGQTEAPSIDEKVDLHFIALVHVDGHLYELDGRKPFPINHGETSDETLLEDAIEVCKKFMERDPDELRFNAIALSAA
How it was run: as §1

UCHL5 = target: T5, UCHL5 (UniProt Q9Y5K5)
T5 sequence (whole entry): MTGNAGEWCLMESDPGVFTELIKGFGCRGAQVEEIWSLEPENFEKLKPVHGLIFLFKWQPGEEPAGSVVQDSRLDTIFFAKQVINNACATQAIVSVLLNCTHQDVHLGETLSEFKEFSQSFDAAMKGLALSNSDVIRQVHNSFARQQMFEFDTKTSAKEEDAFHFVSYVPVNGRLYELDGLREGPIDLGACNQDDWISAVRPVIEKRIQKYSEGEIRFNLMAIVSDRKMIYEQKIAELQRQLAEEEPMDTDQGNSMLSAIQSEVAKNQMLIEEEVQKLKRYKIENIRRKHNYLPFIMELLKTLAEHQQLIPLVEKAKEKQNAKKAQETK
How it was run: as §1

USP10 = USP10 (UniProt Q14694)
Sequence of USP10 (Q14694 whole entry): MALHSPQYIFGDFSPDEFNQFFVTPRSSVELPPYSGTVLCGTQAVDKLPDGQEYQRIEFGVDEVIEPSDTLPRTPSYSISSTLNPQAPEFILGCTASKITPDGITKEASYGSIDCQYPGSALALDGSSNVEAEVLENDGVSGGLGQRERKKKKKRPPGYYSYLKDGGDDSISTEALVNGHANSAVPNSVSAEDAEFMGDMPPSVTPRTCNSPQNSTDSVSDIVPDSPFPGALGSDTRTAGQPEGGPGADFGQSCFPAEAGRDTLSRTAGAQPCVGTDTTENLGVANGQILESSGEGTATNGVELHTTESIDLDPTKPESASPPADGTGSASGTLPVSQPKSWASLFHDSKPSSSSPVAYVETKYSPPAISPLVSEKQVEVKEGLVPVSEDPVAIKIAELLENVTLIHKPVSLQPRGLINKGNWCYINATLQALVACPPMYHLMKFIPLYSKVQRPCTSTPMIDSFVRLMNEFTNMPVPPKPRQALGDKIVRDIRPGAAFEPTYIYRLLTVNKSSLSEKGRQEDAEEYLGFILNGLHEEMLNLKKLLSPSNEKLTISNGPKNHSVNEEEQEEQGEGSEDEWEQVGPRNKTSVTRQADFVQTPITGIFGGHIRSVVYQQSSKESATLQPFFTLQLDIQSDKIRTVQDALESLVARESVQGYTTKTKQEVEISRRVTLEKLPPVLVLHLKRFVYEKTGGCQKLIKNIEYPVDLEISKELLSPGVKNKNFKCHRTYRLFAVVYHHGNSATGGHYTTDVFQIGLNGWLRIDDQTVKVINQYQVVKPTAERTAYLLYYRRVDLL
How it was run: as §1

USP15 = target: T6, USP15 (UniProt Q9Y4E8)
T6 sequence (whole entry): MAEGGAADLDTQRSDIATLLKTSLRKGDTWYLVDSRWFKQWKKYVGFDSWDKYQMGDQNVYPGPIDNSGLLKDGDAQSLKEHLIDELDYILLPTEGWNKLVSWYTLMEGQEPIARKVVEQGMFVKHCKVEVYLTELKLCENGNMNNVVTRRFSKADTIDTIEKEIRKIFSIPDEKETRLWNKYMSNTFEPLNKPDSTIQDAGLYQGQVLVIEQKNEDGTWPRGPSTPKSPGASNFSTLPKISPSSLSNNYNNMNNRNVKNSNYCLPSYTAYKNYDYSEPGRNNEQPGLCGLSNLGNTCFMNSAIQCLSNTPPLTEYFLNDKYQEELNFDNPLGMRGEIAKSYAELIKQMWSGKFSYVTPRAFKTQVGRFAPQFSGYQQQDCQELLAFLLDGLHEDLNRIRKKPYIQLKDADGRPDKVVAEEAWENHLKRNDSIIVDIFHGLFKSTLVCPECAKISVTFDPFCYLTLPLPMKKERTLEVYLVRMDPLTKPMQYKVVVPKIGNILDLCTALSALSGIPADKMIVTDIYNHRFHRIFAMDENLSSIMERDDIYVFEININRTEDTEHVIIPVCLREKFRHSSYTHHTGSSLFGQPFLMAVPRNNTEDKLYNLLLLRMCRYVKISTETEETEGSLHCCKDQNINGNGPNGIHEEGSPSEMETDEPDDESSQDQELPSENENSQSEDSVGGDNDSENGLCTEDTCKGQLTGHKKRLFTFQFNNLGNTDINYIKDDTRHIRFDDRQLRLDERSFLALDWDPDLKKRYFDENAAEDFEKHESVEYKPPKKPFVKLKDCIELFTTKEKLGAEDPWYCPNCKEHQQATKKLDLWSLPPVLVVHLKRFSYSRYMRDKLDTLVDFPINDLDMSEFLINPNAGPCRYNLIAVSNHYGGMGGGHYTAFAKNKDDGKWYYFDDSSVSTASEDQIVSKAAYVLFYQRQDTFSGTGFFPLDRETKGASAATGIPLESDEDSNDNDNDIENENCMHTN
How it was run: as §1

USP16 = USP16 (UniProt Q9Y5T5)
Sequence of USP16 (Q9Y5T5 whole entry, looked up): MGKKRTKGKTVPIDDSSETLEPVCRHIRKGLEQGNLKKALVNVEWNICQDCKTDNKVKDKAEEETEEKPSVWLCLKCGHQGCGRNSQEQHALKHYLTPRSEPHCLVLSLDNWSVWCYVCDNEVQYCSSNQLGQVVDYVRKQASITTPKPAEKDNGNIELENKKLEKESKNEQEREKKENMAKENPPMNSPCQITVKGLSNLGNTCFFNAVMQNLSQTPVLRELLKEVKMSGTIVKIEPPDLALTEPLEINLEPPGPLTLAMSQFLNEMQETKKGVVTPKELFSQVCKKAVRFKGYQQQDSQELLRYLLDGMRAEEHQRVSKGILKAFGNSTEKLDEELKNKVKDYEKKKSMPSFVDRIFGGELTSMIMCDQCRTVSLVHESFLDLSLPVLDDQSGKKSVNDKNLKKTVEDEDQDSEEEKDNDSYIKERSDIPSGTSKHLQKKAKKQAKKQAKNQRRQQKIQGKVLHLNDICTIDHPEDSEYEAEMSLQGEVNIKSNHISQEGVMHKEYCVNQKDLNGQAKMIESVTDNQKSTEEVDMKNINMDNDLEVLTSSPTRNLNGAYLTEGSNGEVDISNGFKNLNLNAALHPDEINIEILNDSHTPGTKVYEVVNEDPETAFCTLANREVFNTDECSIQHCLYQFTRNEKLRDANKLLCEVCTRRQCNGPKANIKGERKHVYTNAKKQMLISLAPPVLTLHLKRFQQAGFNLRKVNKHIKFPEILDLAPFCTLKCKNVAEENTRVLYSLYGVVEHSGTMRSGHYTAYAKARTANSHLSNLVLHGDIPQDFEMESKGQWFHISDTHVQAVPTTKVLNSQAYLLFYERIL
How it was run: as §1

Measured: log2 ratio of Biotin-Ahx-Ub-VS probe labelling

Cc1ccc(N(CCC#N)C(=O)CCl)cc1C
inactive: OTUD6B -0.133 | PRPF8 0.0257 | PSMD7 -0.41 | UCHL3 0.292 | UCHL5 -0.157 | USP10 -0.00551 | USP15 -0.234 | USP16 -0.0509
active: OTUD7B -1.99 | UCHL1 -1.31
